Among all 5,500 compounds or so, about 2,000 (36%) were called active. Roughly 18% stayed inconclusive and do not appear here. Cut-off read from the data, not from the text of the source: active = normalized growth mostly below about 0.91 (no sharp cut-off); inconclusive = no clear call, values can overlap the other calls; inactive = mostly above about 0.92. Some of the results follow.
Test: chemical genetic growth profiling, strain panel (AID 1159580);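 note: tested at 20 µM; growth read once vehicle control cultures reached saturation at 30 °C; 1 = growth at the plate median or of vehicle wells; lower values mean less growth of the strain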
Conditions: growth OD
[1] = S. cerevisiae deletion strains, locus YAL013W, strain DEP1, stronger effect = lower value
[2] = S. cerevisiae deletion strains, locus YDL101C, strain DUN1, stronger effect = lower value
[3] = S. cerevisiae deletion strains, locus YDR150W, strain NUM1, stronger effect = lower value
[4] = S. cerevisiae deletion strains, locus YGR229C, strain SMI1, stronger effect = lower value
[5] = S. cerevisiae deletion strains, locus YHR030C, strain SLT2, stronger effect = lower value
[6] = S. cerevisiae deletion strains, locus YMR263W, strain SAP30, stronger effect = lower value
[7] = S. cerevisiae deletion strains, locus YNL153C, strain GIM3, stronger effect = lower value
[8] = S. cerevisiae deletion strains, locus YNL322C, strain KRE1, stronger effect = lower value
[9] = S. cerevisiae deletion strains, locus YPL055C, strain LGE1, stronger effect = lower value
[10] = S. cerevisiae deletion strains, locus YAL040C, strain CLN3, stronger effect = lower value
[11] = S. cerevisiae deletion strains, locus YCL061C, strain MRC1 (second series), stronger effect = lower value
[12] = S. cerevisiae deletion strains, locus YER002W, strain NOP16, stronger effect = lower value
[13] = S. cerevisiae deletion strains, locus YNL175C, strain NOP13, stronger effect = lower value
[14] = S. cerevisiae deletion strains, locus YNL197C, strain WHI3, stronger effect = lower value
[15] = S. cerevisiae deletion strains, locus YNL224C, strain SQS1, stronger effect = lower value
[16] = S. cerevisiae deletion strains, locus YOR083W, strain WHI5 (second series), stronger effect = lower value

Measured: normalized growth

COc1ccc(NC(=O)c2cc(C(F)(F)F)cc(C(F)(F)F)c2)cn1
active: S. cerevisiae deletion strains, locus YGR078C, strain PAC10, stronger effect = lower value 0.92 | S. cerevisiae deletion strains, locus YLR039C, strain RIC1, stronger effect = lower value 0.539 | S. cerevisiae deletion strains, locus YLR058C, strain SHM2 (second series), stronger effect = lower value 0.926 | S. cerevisiae deletion strains, locus YLR262C, strain YPT6, stronger effect = lower value 0.636 | [8] 0.938 | S. cerevisiae deletion strains, locus YPR135W, strain CTF4, stronger effect = lower value 0.611
inactive: [1] 0.964 | S. cerevisiae deletion strains, locus YBR229C, strain ROT2, stronger effect = lower value 0.938 | S. cerevisiae deletion strains, locus YCL061C, strain MRC1, stronger effect = lower value 0.968 | [2] 0.928 | [3] 1.05 | S. cerevisiae deletion strains, locus YEL061C, strain CIN8, stronger effect = lower value 0.942 | [4] 0.959 | [5] 0.826 | S. cerevisiae deletion strains, locus YHR087W, strain rtc3, stronger effect = lower value 0.925 | S. cerevisiae deletion strains, locus YJR043C, strain POL32, stronger effect = lower value 0.959 | S. cerevisiae deletion strains, locus YJR075W, strain HOC1, stronger effect = lower value 0.893 | S. cerevisiae deletion strains, locus YKL190W, strain CNB1, stronger effect = lower value 0.947 | S. cerevisiae deletion strains, locus YLR085C, strain ARP6, stronger effect = lower value 0.781 | S. cerevisiae deletion strains, locus YML094W, strain GIM5, stronger effect = lower value 0.927 | S. cerevisiae deletion strains, locus YMR219W, strain ESC1, stronger effect = lower value 0.949 | [6] 0.98 | S. cerevisiae deletion strains, locus YNL128W, strain TEP1, stronger effect = lower value 0.953 | [7] 0.983 | S. cerevisiae deletion strains, locus YNL298W, strain CLA4 (second series), stronger effect = lower value 0.895 | S. cerevisiae deletion strains, locus YNR030W, strain Alg12, stronger effect = lower value 0.9 | S. cerevisiae deletion strains, locus YOL006C, strain TOP1, stronger effect = lower value 0.867 | [9] 0.963 | S. cerevisiae deletion strains, locus YPL241C, strain CIN2, stronger effect = lower value 0.908 | S. cerevisiae strains, strain wild type, stronger effect = lower value 0.931

CC(=O)OCC1=C(C(=O)O)N2C(=O)C(NC(=O)CSc3ccncc3)C2SC1 (stereo unspecified)
inactive: [10] 0.974 | [11] 0.991 | [12] 1.02 | [4] 0.99 | [6] 0.974 | [13] 1 | [14] 1 | [15] 1 | [16] 1.02 | [9] 1.01

CC1=C(CC(=O)O)c2cc(F)ccc2/C1=C\c1ccc(S(C)(=O)=O)cc1
inactive: [1] 1.02 | [10] 0.996 | [11] 0.99 | [3] 0.989 | S. cerevisiae deletion strains, locus YDR363W, strain ESC2, stronger effect = lower value 1.02 | [12] 1 | [4] 1.04 | S. cerevisiae deletion strains, locus YMR307W, strain GAS1, stronger effect = lower value 0.946 | [7] 0.982 | [13] 0.98 | [14] 0.979 | [15] 0.99 | [8] 1 | [16] 0.973 | [9] 1.05

Cc1ccc(/C=C2\CSc3ccc(F)cc3C2=O)cc1
active: [5] 0.706 | S. cerevisiae deletion strains, locus YLR113W, strain HOG1, stronger effect = lower value 0.697 | S. cerevisiae deletion strains, locus YPL256C, strain CLN2, stronger effect = lower value 0.831
inactive: S. cerevisiae deletion strains, locus YAR019C, strain CDC15, stronger effect = lower value 0.942 | S. cerevisiae deletion strains, locus YBL105C, strain PKC1, stronger effect = lower value 0.955 | S. cerevisiae deletion strains, locus YBR135W, strain CKS1, stronger effect = lower value 0.953 | S. cerevisiae deletion strains, locus YBR136W, strain MEC1, stronger effect = lower value 0.953 | S. cerevisiae deletion strains, locus YBR160W, strain CDC28, stronger effect = lower value 0.959 | S. cerevisiae deletion strains, locus YDL017W, strain CDC7, stronger effect = lower value 0.958 | S. cerevisiae deletion strains, locus YDL028C, strain MPS1, stronger effect = lower value 0.932 | [2] 0.971 | S. cerevisiae deletion strains, locus YDL108W, strain KIN28, stronger effect = lower value 0.93 | S. cerevisiae deletion strains, locus YDL132W, strain cdc53, stronger effect = lower value 0.937 | S. cerevisiae deletion strains, locus YDL214C, strain PRR2, stronger effect = lower value 0.892 | S. cerevisiae deletion strains, locus YDR052C, strain DBF4, stronger effect = lower value 0.972 | S. cerevisiae deletion strains, locus YDR054C, strain cdc34, stronger effect = lower value 0.94 | S. cerevisiae deletion strains, locus YDR226W, strain ADK1, stronger effect = lower value 0.952 | S. cerevisiae deletion strains, locus YDR477W, strain SNF1, stronger effect = lower value 0.892 | S. cerevisiae deletion strains, locus YER123W, strain YCK3, stronger effect = lower value 0.864 | S. cerevisiae deletion strains, locus YER133W, strain GLC7, stronger effect = lower value 0.902 | S. cerevisiae deletion strains, locus YFL009W, strain cdc4, stronger effect = lower value 0.904 | S. cerevisiae deletion strains, locus YFL029C, strain CAK1, stronger effect = lower value 0.946 | S. cerevisiae deletion strains, locus YFR003C, strain YPI1, stronger effect = lower value 0.954 | S. cerevisiae deletion strains, locus YFR019W, strain FAB1, stronger effect = lower value 0.934 | S. cerevisiae deletion strains, locus YFR028C, strain CDC14, stronger effect = lower value 0.935 | S. cerevisiae deletion strains, locus YGR040W, strain KSS1, stronger effect = lower value 0.889 | S. cerevisiae deletion strains, locus YGR052W, strain FMP48, stronger effect = lower value 0.91 | S. cerevisiae deletion strains, locus YGR092W, strain DBF2, stronger effect = lower value 0.86 | S. cerevisiae deletion strains, locus YHR079C, strain IRE1, stronger effect = lower value 0.856 | S. cerevisiae deletion strains, locus YHR082C, strain KSP1, stronger effect = lower value 0.915 | S. cerevisiae deletion strains, locus YHR205W, strain SCH9, stronger effect = lower value 0.845 | S. cerevisiae deletion strains, locus YIL147C, strain SLN1, stronger effect = lower value 0.953 | S. cerevisiae deletion strains, locus YJL095W, strain BCK1, stronger effect = lower value 0.859 | S. cerevisiae deletion strains, locus YJL128C, strain PBS2, stronger effect = lower value 0.888 | S. cerevisiae deletion strains, locus YJL157C, strain FAR1, stronger effect = lower value 0.906 | S. cerevisiae deletion strains, locus YJR016C, strain ILV3, stronger effect = lower value 0.956 | S. cerevisiae deletion strains, locus YJR066W, strain TOR1 (second series), stronger effect = lower value 0.869 | S. cerevisiae deletion strains, locus YJR066W, strain TOR1, stronger effect = lower value 0.862 | S. cerevisiae deletion strains, locus YKL048C, strain ELM1, stronger effect = lower value 0.92 | S. cerevisiae deletion strains, locus YKL067W, strain YNK1, stronger effect = lower value 0.885 | S. cerevisiae deletion strains, locus YKL101W, strain HSL1, stronger effect = lower value 0.895 | S. cerevisiae deletion strains, locus YKL193C, strain SDS22, stronger effect = lower value 0.938 | S. cerevisiae deletion strains, locus YKL203C, strain TOR2, stronger effect = lower value 0.985 | S. cerevisiae deletion strains, locus YLR133W, strain CKI1, stronger effect = lower value 0.915 | S. cerevisiae deletion strains, locus YLR403W, strain SFP1, stronger effect = lower value 0.898 | S. cerevisiae deletion strains, locus YML070W, strain DAK1, stronger effect = lower value 0.882 | S. cerevisiae deletion strains, locus YMR001C, strain CDC5, stronger effect = lower value 0.944 | S. cerevisiae deletion strains, locus YMR205C, strain PFK2 (second series), stronger effect = lower value 0.911 | S. cerevisiae deletion strains, locus YMR277W, strain FCP1, stronger effect = lower value 0.923 | S. cerevisiae deletion strains, locus YNL006W, strain LST8, stronger effect = lower value 0.952 | S. cerevisiae deletion strains, locus YNL020C, strain ARK1, stronger effect = lower value 0.915 | S. cerevisiae deletion strains, locus YNL161W, strain CBK1, stronger effect = lower value 0.955 | S. cerevisiae deletion strains, locus YNL183C, strain NPR1, stronger effect = lower value 0.903 | S. cerevisiae deletion strains, locus YNL207W, strain RIO2, stronger effect = lower value 0.945 | S. cerevisiae deletion strains, locus YNL222W, strain SSU72, stronger effect = lower value 0.937 | S. cerevisiae deletion strains, locus YNL307C, strain MCK1 (second series), stronger effect = lower value 0.85 | S. cerevisiae deletion strains, locus YOL078W, strain AVO1, stronger effect = lower value 0.945 | S. cerevisiae deletion strains, locus YOL136C, strain PFK27, stronger effect = lower value 0.881 | S. cerevisiae deletion strains, locus YOR061W, strain CKA2, stronger effect = lower value 0.887 | S. cerevisiae deletion strains, locus YOR119C, strain RIO1, stronger effect = lower value 0.932 | S. cerevisiae deletion strains, locus YOR231W, strain MKK1, stronger effect = lower value 0.835 | S. cerevisiae deletion strains, locus YOR329C, strain SCD5, stronger effect = lower value 0.956 | S. cerevisiae deletion strains, locus YPL031C, strain PHO85, stronger effect = lower value 0.896 | S. cerevisiae deletion strains, locus YPL153C, strain RAD53, stronger effect = lower value 0.888 | S. cerevisiae deletion strains, locus YPL204W, strain HRR25, stronger effect = lower value 0.876 | S. cerevisiae deletion strains, locus YPL209C, strain IPL1, stronger effect = lower value 0.952 | S. cerevisiae deletion strains, locus YPR025C, strain CCL1, stronger effect = lower value 0.958 | S. cerevisiae deletion strains, locus YPR106W, strain ISR1, stronger effect = lower value 0.952 | S. cerevisiae deletion strains, locus YPR111W, strain DBF20, stronger effect = lower value 0.916 | S. cerevisiae deletion strains, strain NNK1, stronger effect = lower value 0.946 | S. cerevisiae deletion strains, strain TSCII, stronger effect = lower value 0.942
